# Measured values as given in PubChem BioAssay (EPA / NIEHS).
# Results filed as inconclusive are left out. Activity calls are given as the source filed them. Rule for the calls, unless noted: active = hit-call score of the fitted dose curve at least 0.9, where 1 is the maximum; inconclusive = response in the unintended direction; inactive = score below 0.9.
# Legend:
# [1] = read-out: Cytochrome P450 2C9 (Homo sapiens) (UniProt P11712); assay: CLD_CYP2C9_48hr: CellzDirect (CLD) Gene Expression Assay for xenobiotic metabolism (CYP2C9) at 48 hours (AID 2283701; active = hit-call score of the fitted dose curve at least 0.9, where 1 is the maximum; inactive = score below 0.9)
# How it was run: (§1)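 Primary human hepatocytes (two donor preparations) dosed daily for two days with test chemicals, 0.2% DMSO vehicle; harvested at 48 h. mRNA induction quantified by qNPA chemiluminescence, fitted for gain of signal against DMSO baseline; cytotoxicity annotated from phase-contrast morphology.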
# [2] = CLD_ACTIN_48hr: CellzDirect (CLD) Gene Expression Assay for Baseline Control (Actin) at 48 hours (AID 2283702)
# How it was run: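 Primary human hepatocytes (two donor preparations) dosed daily for two days with ToxCast chemicals at multiple concentrations versus 0.2% DMSO vehicle; harvested at 48 h. Actin mRNA measured as a background control by quantitative nuclease protection assay with chemiluminescence.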
# [3] = read-out: xenobiotic metabolism (CYP1A2), CYP1A2 (gene 1544); assay: CLD_CYP1A2_48hr: CellzDirect (CLD) Gene Expression Assay for xenobiotic metabolism (CYP1A2) at 48 hours (AID 2283703)
# How it was run: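 Primary human hepatocytes from two donor preparations were dosed daily for two days at multiple concentrations in 0.2% DMSO vehicle. CYP1A2 mRNA was measured at 48 hours by chemiluminescent quantitative nuclease protection assay, with gain of signal fitted versus DMSO and cytotoxicity annotated from morphology.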
# [4] = read-out: glucuronosyltransferase (UGT1A1), UGT1A1 (gene 54658); assay: CLD_UGT1A1_48hr: CellzDirect (CLD) Gene Expression Assay for glucuronosyltransferase (UGT1A1) at 48 hours (AID 2283709);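 note: actives increase expression relative to DMSO so potency refers to induction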
# How it was run: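 Human primary hepatocytes dosed daily for two days (0.2% DMSO vehicle), harvested at 48 h. UGT1A1 mRNA induction measured by quantitative nuclease protection assay with chemiluminescence; gain of signal versus DMSO; cytotoxicity flagged from morphology.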
# [5] = STM_H9_OrnithineISnorm_perc: Stemina devTOX quickPredict H9 human embryonic stem cell (hESC)-based Assay for Ornithine (ORN) Metabolite Biomarker, Normalized (AID 2283712; active = hit-call score of the fitted dose curve at least 0.9, where 1 is the maximum; inactive = score below 0.9;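 note: ornithine released into spent medium during last day measured by mass spectrometry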)
# How it was run: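 Undifferentiated H9 hESCs exposed 72 h with daily media and compound renewal; final 24-h conditioned medium analysed by UPLC-HRMS. Ornithine peak area normalised to spiked C13 standard and to median 0.1% DMSO control; viability by CellTiter-Fluor.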
# [6] = STM_H9_CystineISnorm_perc: Stemina devTOX quickPredict H9 human embryonic stem cell (hESC)-based Assay for Cystine (CYSS) Metabolite Biomarker, Normalized (AID 2283713; active = hit-call score of the fitted dose curve at least 0.9, where 1 is the maximum; inactive = score below 0.9)
# How it was run: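 Undifferentiated H9 hESCs exposed 72 h, compound and media replaced every 24 h; final 24-h media analysed by UPLC-HRMS. Cystine normalized to C13 spike-in standard and median 0.1% DMSO control.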
# [7] = STM_H9_OrnCyssISnorm_ratio: Stemina devTOX quickPredict H9 human embryonic stem cell (hESC)-based Assay for Ornithine (ORN):Cystine (CYSS) Ratio (AID 2283714)
# How it was run: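 Steps: H9 hESCs in pluripotent state dosed 72h, medium plus compound renewed every 24h; conditioned medium from the final 24h deproteinized in 40% acetonitrile; ORN and CYSS quantified by UPLC-HRMS with C13 spike-ins; ratio relative to vehicle.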
# [8] = Tanguay_ZF_120hpf_ActivityScore_legacy: (Legacy) Oregon State University Tanguay Lab 120 Hour Post-fertilization zebrafish Assay Score for Activity (AID 2283742);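 for AC50: dechorionated Tropical 5D wild-type zebrafish embryos held singly per well; static exposure from 6 hpf until 120 hpf at 28 °C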
# How it was run: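 Embryos are staged, enzymatically dechorionated at 4 hpf, placed individually at 6 hpf, then held in test chemical (0.64% DMSO) at 28C until 120 hpf. Mortality and malformations are scored by brightfield, with non-mortality endpoints skipped for dead embryos.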
# [9] = read-out: xenobiotic metabolism (CYP1A1), CYP1A1 (gene 1543); assay: CLD_CYP1A1_48hr: CellzDirect (CLD) Gene Expression Assay for xenobiotic metabolism (CYP1A1) at 48 hours (AID 2283705)
# How it was run: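 Primary human hepatocytes from two donors dosed daily for two days at multiple concentrations, 0.2% DMSO vehicle; CYP1A1 mRNA induction at 48 h by qNPA chemiluminescence. Cytotoxicity noted by phase-contrast morphology.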
# [10] = read-out: HMG-CoA synthase (HMGCS2), HMGCS2 (gene 3158); assay: CLD_HMGCS2_48hr: CellzDirect (CLD) Gene Expression Assay for HMG-CoA synthase (HMGCS2) at 48 hours (AID 2283711)
# How it was run: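 Primary human hepatocytes from two donors dosed daily for two days, 0.2% DMSO vehicle. HMGCS2 mRNA measured 48 h after dosing by quantitative nuclease protection assay with chemiluminescent read-out; induction fitted relative to DMSO, cytotoxicity flagged by microscopy.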
# [11] = CEETOX_H295R_MTT_cell_viability: Viability Assessment in the CeeTox HT-H295R MTT Assay (AID 2283718; active = hit-call score of the fitted dose curve at least 0.9, where 1 is the maximum; inactive = score below 0.9;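 for AC50: curve fitted both ways so AC50 may mark viability loss or gain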)
# How it was run: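 MTT reduction (0.5 mg/ml, 4 h at 37 C; absorbance at 570 and 650 nm) gave viability as background-corrected percent change versus controls. H295R cells had 48 h forskolin (10 uM) prestimulation, then 48 h chemical exposure at 0.1% DMSO.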
# [12] = tested on: Thyroperoxidase (TPO), gene 445522; assay: CCTE_Simmons_GUA_TPO: CCTE's Guaiacol Assay for Thyroperoxidase (TPO) Inhibition, Simmons Lab (AID 2283750)
# How it was run: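 Porcine thyroid microsomes (25 ug) in 200mM potassium phosphate, preincubated 30 s at 37C with compound (8 concentrations, 5 nM–87.5 uM) and 35mM guaiacol; 1mM H2O2 starts reaction. Absorbance change at 450nm over first 80 s; loss of signal versus DMSO, three replicates.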
# [13] = read-out: sulfotransferase (SULT2A), SULT2A1 (gene 6822); assay: CLD_SULT2A_48hr: CellzDirect (CLD) Gene Expression Assay for sulfotransferase (SULT2A) at 48 hours (AID 2283710);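 note: hits raise SULT2A1 transcript above the 0.2% DMSO vehicle baseline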
# How it was run: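 Primary human hepatocytes (two donor preparations) dosed daily for two days with chemicals at multiple concentrations, vehicle 0.2% DMSO; SULT2A1 mRNA induction at 48 h by quantitative nuclease protection assay, chemiluminescent read-out, fitted for gain of signal versus DMSO.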
# [14] = read-out: alkyl and aryl transferase (GSTA2), GSTA2 (gene 2939); assay: CLD_GSTA2_48hr: CellzDirect (CLD) Gene Expression Assay for alkyl and aryl transferase (GSTA2) at 48 hours (AID 2283708);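 note: active means mRNA induction above DMSO vehicle baseline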
# How it was run: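 Primary human hepatocytes dosed daily for two days (0.2% DMSO vehicle), harvested at 48 h. GSTA2 mRNA induction measured by quantitative nuclease protection assay with chemiluminescent imaging, fitted for gain of signal relative to DMSO.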
# [15] = read-out: xenobiotic metabolism (CYP2C9), CYP2C9 (gene 1559); assay: CLD_CYP2C9_48hr: CellzDirect (CLD) Gene Expression Assay for xenobiotic metabolism (CYP1A2) at 48 hours (AID 2283701)
# How it was run: as §1
smiles,measurement,setting,value
CO/N=C(/C1=NOCCO1)c1ccccc1Oc1ncnc(Oc2ccccc2Cl)c1F,outcome,[1],inactive
same,outcome,[2],inactive
same,outcome,[3],inactive
same,outcome,[4],inactive
same,AC50,[5],24 µM (active)
same,AC50,[6],9.72 µM (active)
same,AC50,[7],18.2 µM (active)
same,AC50,[8],3.17 µM (active)
COC(=O)NC(=S)Nc1ccccc1NC(=S)NC(=O)OC,outcome,[1],inactive
same,outcome,[2],inactive
same,AC50,[3],15.7 µM (active)
same,AC50,[9],3.32 µM (active)
same,outcome,[4],inactive
same,outcome,[10],inactive
same,outcome,[11],inactive
same,outcome,[8],inactive
same,AC50,[12],49.6 µM (active)
COP(=S)(OC)SCn1nnc2ccccc2c1=O,outcome,[1],inactive
same,AC50,[3],0.409 µM (active)
same,AC50,[9],1.36 µM (active)
same,AC50,[4],6.38 µM (active)
same,outcome,[11],inactive
same,outcome,[8],inactive
same,AC50,[12],49.6 µM (active)
CCCCC(O)(Cn1cncn1)c1ccc(Cl)cc1Cl (centres undefined),outcome,[1],inactive
same,outcome,[2],inactive
same,AC50,[3],3.97 µM (active)
same,outcome,[4],inactive
same,outcome,[13],inactive
same,AC50,[5],85.1 µM (active)
same,AC50,[6],78.9 µM (active)
same,AC50,[7],76.5 µM (active)
same,outcome,[8],inactive
CCCCC(C#N)(Cn1cncn1)c1ccc(Cl)cc1 (centres undefined),outcome,[1],inactive
same,AC50,[3],11.7 µM (active)
same,outcome,[4],inactive
same,AC50,[5],76 µM (active)
same,outcome,[6],inactive
same,AC50,[7],77.9 µM (active)
same,outcome,[11],inactive
same,outcome,[8],inactive
CCNP(=S)(OC)O/C(C)=C/C(=O)OC(C)C (centres undefined),outcome,[1],inactive
same,AC50,[3],1.99 µM (active)
same,AC50,[4],1.04 µM (active)
same,AC50,[5],50 µM (active)
same,AC50,[6],75.5 µM (active)
same,AC50,[7],72.6 µM (active)
same,outcome,[11],inactive
same,outcome,[8],inactive
CCOc1nc(C(Cl)(Cl)Cl)ns1,outcome,[1],inactive
same,outcome,[2],inactive
same,AC50,[3],5.52 µM (active)
same,outcome,[4],inactive
same,outcome,[10],inactive
same,AC50,[5],0.11 µM (active)
same,outcome,[6],inactive
same,AC50,[7],9.92 µM (active)
same,outcome,[11],inactive
same,outcome,[8],inactive
CCOc1cc(C(C)(C)C)ccc1C1COC(c2c(F)cccc2F)=N1 (centres undefined),outcome,[1],inactive
same,AC50,[3],20 µM (active)
same,outcome,[4],inactive
same,outcome,[11],inactive
same,outcome,[8],inactive
C=CCOC(=O)C(C)(C)OC(=O)c1cc(-n2c(=O)cc(C(F)(F)F)n(C)c2=O)ccc1Cl,outcome,[1],inactive
same,outcome,[2],inactive
same,outcome,[4],inactive
same,outcome,[8],inactive
Cc1cc(C)nc(Nc2ccccc2)n1,outcome,[1],inactive
same,AC50,[3],7.9 µM (active)
same,outcome,[4],inactive
same,outcome,[10],inactive
same,outcome,[5],inactive
same,AC50,[6],7.74 µM (active)
same,outcome,[8],inactive
CCCN(CC)CC1COC2(CCC(C(C)(C)C)CC2)O1 (centres undefined),outcome,[1],inactive
same,AC50,[3],0.199 µM (active)
same,outcome,[4],inactive
same,outcome,[10],inactive
same,outcome,[5],inactive
same,AC50,[6],1.03 µM (active)
same,AC50,[7],1.3 µM (active)
same,outcome,[11],inactive
same,outcome,[8],inactive
COC(=O)c1c(C(F)F)nc(C(F)(F)F)c(C2=NCCS2)c1CC(C)C,outcome,[1],inactive
same,AC50,[3],1.66 µM (active)
same,outcome,[4],inactive
same,AC50,[13],1.7 µM (active)
same,AC50,[11],38.8 µM (active)
same,outcome,[8],inactive
Cc1cnc(C2=NC(C)(C(C)C)C(=O)N2)c(C(=O)O)c1 (centres undefined),outcome,[1],inactive
same,outcome,[2],inactive
same,outcome,[3],inactive
same,outcome,[8],inactive
COc1cc(Cl)c(OC)cc1Cl,outcome,[3],inactive
same,outcome,[4],inactive
same,outcome,[13],inactive
same,outcome,[11],inactive
same,outcome,[8],inactive
CCOC(=O)C(C)OC(=O)c1cc(Oc2ccc(C(F)(F)F)cc2Cl)ccc1[N+](=O)[O-] (centres undefined),AC50,[3],20 µM (active)
same,AC50,[4],7 µM (active)
same,AC50,[10],0.241 µM (active)
same,outcome,[11],inactive
same,outcome,[8],inactive
Cc1ccc(N=CN(C)C=Nc2ccc(C)cc2C)c(C)c1,AC50,[3],0.673 µM (active)
same,outcome,[8],inactive
O=C(Nc1ccccc1-c1ccc(Cl)cc1)c1cccnc1Cl,outcome,[2],inactive
same,AC50,[3],4.95 µM (active)
same,outcome,[14],inactive
same,outcome,[4],inactive
same,AC50,[5],50 µM (active)
same,outcome,[6],inactive
same,AC50,[7],72.1 µM (active)
same,outcome,[11],inactive
same,outcome,[8],inactive
O=C1C2CC=CCC2C(=O)N1SC(Cl)(Cl)Cl (centres undefined),outcome,[9],inactive
same,outcome,[5],inactive
same,outcome,[6],inactive
same,outcome,[11],inactive
same,AC50,[8],43.5 µM (active)
CCSC(=O)N1CCCCCC1,outcome,[2],inactive
same,outcome,[9],inactive
same,outcome,[4],inactive
same,outcome,[11],inactive
same,outcome,[8],inactive
Clc1nc(Cl)nc(Nc2ccccc2Cl)n1,outcome,[2],inactive
same,outcome,[3],inactive
same,outcome,[9],inactive
same,outcome,[4],inactive
same,outcome,[11],inactive
same,outcome,[8],inactive
CN=C=S,outcome,[2],inactive
same,outcome,[4],inactive
same,outcome,[8],inactive
COP(=O)(OC)O/C(C)=C/C(=O)N(C)C,outcome,[1],inactive
same,outcome,[3],inactive
same,outcome,[4],inactive
same,outcome,[8],inactive
O=C(O)c1c(Cl)ccc2cc(Cl)cnc12,AC50,[15],0.069 µM (active)
same,outcome,[3],inactive
same,outcome,[9],inactive
same,outcome,[10],inactive
same,outcome,[8],inactive
CNC(=O)N(C)c1nnc(C(C)(C)C)s1,outcome,[2],inactive
same,outcome,[3],inactive
same,outcome,[9],inactive
same,outcome,[4],inactive
same,outcome,[10],inactive
same,outcome,[8],inactive
CNC(=O)Oc1cccc2ccccc12,AC50,[3],3.23 µM (active)
same,AC50,[9],3.57 µM (active)
same,outcome,[4],inactive
same,outcome,[5],inactive
same,AC50,[6],2.87 µM (active)
same,AC50,[7],2.71 µM (active)
same,outcome,[11],inactive
same,outcome,[8],inactive
C=C(C)CN(CC)c1c([N+](=O)[O-])cc(C(F)(F)F)cc1[N+](=O)[O-],outcome,[2],inactive
same,outcome,[3],inactive
same,outcome,[14],inactive
same,outcome,[4],inactive
same,outcome,[8],inactive
CN/C(=N\[N+](=O)[O-])NCc1cnc(Cl)s1,outcome,[11],inactive
same,outcome,[8],inactive
